PubChem BioAssay AID2023 (NMMLSC, 2009)
Where “and” joins values, the source holds several entries; their conditions need not be identical. Equal values may be shown once. The campaign covered roughly 320,000 compounds. About 1,100 (0.34%) were called active. This is one part of a sample in which actives are shown more often than they occur.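 The calls were made as follows: active = GFP response vs DMSO above a set limit, about the screen mean plus 3 SD (cut at about 150% in these data); inconclusive = under 70 cell events counted for the yeast strain; inactive = the rest.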 A structure can be active in one record and inactive in another.

Assay: modulators of LAP4-GFP expression in yeast, primary screen, S. cerevisiae, multiplex flow cytometry, MLPCN library (AID 2023)
Details: 3 h, at 10 µM, stronger effect = higher value, median GFP as percent of DMSO wells
With Cc1cc(=O)n2nc(N3CCCC(C(=O)NCc4cccc(Cl)c4)C3)sc2n1 (stereo unspecified) the GFP response vs DMSO was 92.2% (inactive). In the case of COC(=O)c1cc(S(=O)(=O)NC2CCN(Cc3ccccc3)CC2)cn1C, the GFP response vs DMSO is reported as 95.7% (inactive). With O=C(O)CN1c2cccc3cccc(c23)S1(=O)=O the GFP response vs DMSO was 92.9% (inactive). For Cc1noc(C)c1S(=O)(=O)N(C)Cc1ccccc1, the GFP response vs DMSO was 91.9% (inactive). In the case of COc1ccc(O[C@H]2C=C[C@@H](c3ccccc3)O[C@@H]2CO/N=C/C[C@@H]2C=C[C@H](OC(C)=O)[C@@H](COC(C)=O)O2)cc1, the GFP response vs DMSO is reported as 111% (inactive). For Oc1c(CN2CCCC2)cc(COCc2ccccc2)c2cccnc12, the GFP response vs DMSO was 105% (inactive). With CC(C(=O)Nc1ccccc1-c1ccccc1)N1CCOCC1 (stereo unspecified) the GFP response vs DMSO was 100% (inactive). For Cc1ccc(N=Cc2c(O)cc(C)oc2=O)c(C)c1, the GFP response vs DMSO was 100% (inactive). With CC(C)(C)Nc1nc(-c2ccccn2)nc2ccccc12 the GFP response vs DMSO was 90.7% (inactive). With Cc1onc(NC(=O)c2ccc([N+](=O)[O-])o2)c1Br the GFP response vs DMSO was 116% (inactive). With O=c1[nH]c(CN2CCOCC2)nc2cc(Cl)ccc12 the GFP response vs DMSO was 92.7% (inactive). For O=C(CCC1CCN(C(=O)c2cccc(Cl)c2F)CC1)Nc1ccccc1, the GFP response vs DMSO was 106% (inactive). In the case of C#CCOCCOCCOCCNc1nc(N2CCN(C(=O)CCCCCCCCCCNC(=O)[C@H]([C@@H](C)CC)n3cc(CCCCN=C(N)N)nn3)CC2)nc(N2CCN(C(=O)CCCCCCCCCCNC(=O)[C@H](CO)n3cc(CCCSC)nn3)CC2)n1, the GFP response vs DMSO is reported as 135% (inactive). With Cc1ccc(NC(=O)N2CCSc3ccccc32)cc1 the GFP response vs DMSO was 96.8% (inactive). With O=C(NCCS(=O)(=O)c1ccc(Br)cc1)c1ccccc1Cl the GFP response vs DMSO was 102% (inactive). With COc1cc(/C=C/C(=O)O)cc(S(=O)(=O)Nc2ccccc2C(=O)NCCc2ccccc2)c1OC the GFP response vs DMSO was 96% (inactive). In the case of CCn1c(=S)[nH]c2cc(S(=O)(=O)N3CCOCC3)ccc21, the GFP response vs DMSO is reported as 89.3% (inactive). With Cc1[nH][nH]c(=O)c1C(c1ccc(-c2ccc(Cl)cc2)o1)c1c(C)[nH][nH]c1=O the GFP response vs DMSO was 184% (active). In the case of Oc1ccc2ccccc2c1N=Nc1nccs1, the GFP response vs DMSO is reported as 165% (active). With Cc1onc(-c2ccccc2)c1C(=O)NNC(=S)NC(=O)c1ccc(F)cc1 the GFP response vs DMSO was 102% (inactive). With O=C(Nc1nnc(-c2ccc(Cl)cc2)o1)c1ccccc1Br the GFP response vs DMSO was 159% (active). With Cc1ccc(-n2cnc3ncnc(-c4ccccc4)c32)cc1 the GFP response vs DMSO was 102% (inactive). In the case of CCOC(=O)N1CCN(S(=O)(=O)c2ccc(Br)cc2)CC1, the GFP response vs DMSO is reported as 108% (inactive). For COc1cc(OC)cc(C(=O)NCC(=O)OCc2csc(-c3ccccc3)n2)c1, the GFP response vs DMSO was 101% (inactive). With CC(C)CC(=O)N1CCN(Cc2cccc(Cl)c2)CC1 the GFP response vs DMSO was 102% (inactive). For CCCc1[nH]nc2c1C(c1ccc(Br)s1)C(C#N)=C(N)O2 (stereo unspecified), the GFP response vs DMSO was 152% (active). For Cc1cc(O)c(C(=O)/C=C/c2c(F)c(F)c(F)c(F)c2F)c(=O)o1, the GFP response vs DMSO was 152% (active). For CC(C)c1nc(SCC(=O)Nc2cccc(C(=O)O)c2)c2c3c(sc2n1)CCCC3, the GFP response vs DMSO was 99.7% (inactive). With COc1cc(C)c(C(C)C)cc1S(=O)(=O)n1ccnc1 the GFP response vs DMSO was 89.6% (inactive). With CC12CN3CCN(CC(C3)/C1=N\NC(=O)c1ccccc1N)C2 the GFP response vs DMSO was 102% (inactive). In the case of O=C(Nc1ccc2ccccc2c1)/C(=C/c1cccc(Br)c1)NC(=O)c1ccco1, the GFP response vs DMSO is reported as 91% (inactive). With O=C(c1cccc(Cl)c1)N1CCN(Cc2ccccc2)CC1 the GFP response vs DMSO was 101% (inactive). In the case of Clc1cccc(CN2COc3c(cc(Cl)c4cccnc34)C2)c1, the GFP response vs DMSO is reported as 182% (active). For COc1ccc(C)cc1NC(=O)CSc1cccc[n+]1[O-], the GFP response vs DMSO was 99.3% (inactive). In the case of Cc1cc(=O)n2nc(N3CCCC(C(=O)NCc4ccc(Cl)cc4)C3)sc2n1 (stereo unspecified), the GFP response vs DMSO is reported as 92.3% (inactive). With FC(F)(F)c1cnc(Oc2ccccc2-c2nnc(-c3ccc(Cl)cc3)o2)c(Cl)c1 the GFP response vs DMSO was 96.3% (inactive). For O=C(Nc1ccon1)c1nc[nH]c1C(=O)NCc1ccccc1, the GFP response vs DMSO was 94.7% (inactive). In the case of CC1C=CCC2C(=O)N(c3cccc(C(=O)N4CCCCCC4)c3)C(=O)C12 (stereo unspecified), the GFP response vs DMSO is reported as 97.9% (inactive). In the case of COc1ccccc1CNC(=O)CN1CCC(n2cnc3cc(F)ccc32)CC1, the GFP response vs DMSO is reported as 97.5% (inactive). With O=C(C1CCCO1)N1CCN(C(=S)Nc2cccc(Cl)c2)CC1 (stereo unspecified) the GFP response vs DMSO was 95.7% (inactive). With C[C@H]1CC[C@]2(O[C@@H](CCO)C[C@@H](O)[C@@H]2O)O1 the GFP response vs DMSO was 105% (inactive). In the case of Cc1cccc(C)c1N1CCN(S(=O)(=O)N2CCOCC2)CC1, the GFP response vs DMSO is reported as 110% (inactive). With O=C(CC1SC(=Nc2ccccc2F)N(CCN2CCOCC2)C1=O)Nc1ccc(F)cc1F (stereo unspecified) the GFP response vs DMSO was 126% (inactive). With CCOC(=O)N1CCN(C(=O)c2cn(C)c3ccc(S(=O)(=O)N(CC)CC)cc3c2=O)CC1 the GFP response vs DMSO was 102% (inactive). In the case of O=C1C=CC(=O)N1c1ccc(N2CCCCC2)cc1, the GFP response vs DMSO is reported as 179% (active). With Cc1ccc(C2CCN(C(=S)Nc3cccc(Cl)c3)C2)cc1 (stereo unspecified) the GFP response vs DMSO was 158% (active). For O=C(O)C1OC(C(=O)O)C2C1C(F)(F)C2(F)F (stereo unspecified), the GFP response vs DMSO was 99.4% (inactive). In the case of O=C(NC1CCCCC1)c1ccc(-c2ccc(Cl)cc2)o1, the GFP response vs DMSO is reported as 118% (inactive). In the case of CC(=O)NCCC(=O)Nc1cc(S(=O)(=O)N2CCCCC2)ccc1Oc1cccc(C)c1, the GFP response vs DMSO is reported as 87.1% (inactive). With O=C(CCC(=O)OCc1cccc(C(=O)Oc2ccccc2)c1)Nc1cccc2ccccc12 the GFP response vs DMSO was 104% (inactive). With O=C(O)Cc1csc(-c2cccc(Oc3ccccc3)c2)n1 the GFP response vs DMSO was 110% (inactive) and 152% (active). With Cc1cccc(Nc2nc3c(S(=O)(=O)c4ccccc4)nnn3c3ccccc23)c1C the GFP response vs DMSO was 783% [may fluoresce green] (active). With COc1ccccc1N1CCN(S(=O)(=O)c2ccc(Cl)cc2)CC1 the GFP response vs DMSO was 110% (inactive). With O=C(Nc1cc(Cl)cc(Cl)c1)C(NCCCO)c1ccccc1 (stereo unspecified) the GFP response vs DMSO was 99.3% (inactive). For Nc1cc(N)nc(SCc2cccc(F)c2)n1, the GFP response vs DMSO was 97.2% (inactive). In the case of Oc1c(Cl)cc(Cl)c(Cl)c1Cc1c(O)c(Cl)cc(Cl)c1Cl, the GFP response vs DMSO is reported as 174% (active). In the case of Nc1c(C(=O)c2cccs2)sc2nsc(SCCN3CCCCC3)c12, the GFP response vs DMSO is reported as 203% (active). In the case of CC(CCc1ccc(O)cc1)NCc1ccc(Cl)cc1Cl (stereo unspecified), the GFP response vs DMSO is reported as 99.7% (inactive). With O=C(CN1C(=O)NC2(CCCC2)C1=O)NCC1CCCO1 (stereo unspecified) the GFP response vs DMSO was 104% (inactive). For COc1ccc([C@H]2CC(=O)C=C(/C=C/c3ccccc3)C2)cc1, the GFP response vs DMSO was 115% (inactive). With CCOC(=O)c1cc2cc3ccccc3cc2oc1=O the GFP response vs DMSO was 88.3% (inactive). For Cc1cc(Oc2ccc(Cl)cc2)nc(SCC(=O)c2ccccc2)n1, the GFP response vs DMSO was 103% (inactive). With CC(C)Oc1ccc(CCC(=O)NNC(=S)NCc2ccccc2)cc1 the GFP response vs DMSO was 103% (inactive). With Cc1ccc(-c2nn(-c3ccccc3)cc2C(=O)NC2CCC(O)CC2)cc1 (stereo unspecified) the GFP response vs DMSO was 94.9% (inactive). For CCc1noc(C)c1C(=O)Nc1nc(-c2ccccc2)cs1, the GFP response vs DMSO was 115% (inactive). With Cc1ccc(S(=O)(=O)N2CCC(C)CC2)cc1C(=O)NCc1ccccn1 the GFP response vs DMSO was 99.2% (inactive). With CCN1/C(=C\c2ccc3ccccc3[n+]2CC)Sc2cc(C)ccc21 the GFP response vs DMSO was 501% [may fluoresce green] (active). With CN(c1ccccc1)S(=O)(=O)c1cc(C(=O)N2CCN(c3ncccn3)CC2)ccc1Cl the GFP response vs DMSO was 91.2% (inactive). With O=Cc1c(NCCCN2CCCC2=O)c2ccccc2[nH]c1=O the GFP response vs DMSO was 100% (inactive). In the case of COC(=O)c1cn(CC(=O)NCc2cccs2)c2ccccc12, the GFP response vs DMSO is reported as 95% (inactive). In the case of COc1cc(OC)cc(/C(N)=N/O)c1, the GFP response vs DMSO is reported as 114% (inactive). In the case of CC(NC(=O)COc1cccnc1[N+](=O)[O-])c1ccc(Cl)cc1Cl (stereo unspecified), the GFP response vs DMSO is reported as 116% (inactive). For Cc1cccc(N)c1SC1CCCCC1O (stereo unspecified), the GFP response vs DMSO was 92.2% (inactive). With OC(CNCCc1ccc(Cl)cc1Cl)COc1ccccc1 (stereo unspecified) the GFP response vs DMSO was 93.6% (inactive). With Cc1ccc(C(CNC(=O)Nc2ccccc2)N2CCN(C)CC2)cc1 (stereo unspecified) the GFP response vs DMSO was 102% (inactive). In the case of CCc1noc(C)c1C(=O)Nc1nc2ccc(OC)cc2s1, the GFP response vs DMSO is reported as 152% (active). In the case of Cc1ccc(S(=O)(=O)c2nnn3c2nc(N2CCN(c4ccccn4)CC2)c2ccccc23)cc1, the GFP response vs DMSO is reported as 104% (inactive). For O=C(Nc1cccnc1Cl)c1cc(-c2cccc(Cl)c2)on1, the GFP response vs DMSO was 98.9% (inactive). In the case of O=c1[nH]c2ccccc2n2c(-c3ccccc3)nnc12, the GFP response vs DMSO is reported as 87.9% (inactive). With COc1ccc(/C=C(\C#N)c2c[nH]c3ccccc23)cc1 the GFP response vs DMSO was 97.2% (inactive). With O=C(NCCc1csc(-c2ccccc2)n1)c1ccccc1F the GFP response vs DMSO was 120% (inactive). In the case of CN(C)c1nc(=Nc2cccc(Cl)c2)ss1, the GFP response vs DMSO is reported as 191% (active). For O=C(O[C@@H]1[C@H](Cc2ccccc2)NS(=O)(=O)[C@H]2C[C@@H]3C=C[C@]12O3)c1ccccc1Br, the GFP response vs DMSO was 97.1% (inactive). With CN/C(=C\[N+](=O)[O-])NCCSCc1csc(CN(C)C)n1 the GFP response vs DMSO was 95.9% (inactive). In the case of Cc1cccc(C)c1NC(=O)CN(C)C(=O)CCC(=O)c1ccccc1, the GFP response vs DMSO is reported as 104% (inactive). For COc1ccc(NC(=O)/C(Cl)=C(/Cl)S(=O)Cc2ccc(C)cc2)cn1 (stereo unspecified), the GFP response vs DMSO was 201% (active). With Cc1cccc(C)c1NC(=O)C(c1ccccc1)N1CC(=O)Nc2ccccc21 (stereo unspecified) the GFP response vs DMSO was 90.5% (inactive). In the case of COC(=O)Cc1cnc(NC(=O)CSc2nc(C(C)C)cc(=O)[nH]2)s1, the GFP response vs DMSO is reported as 114% (inactive). With CC(C)c1ccc(NC(=O)C2CCCN(S(=O)(=O)c3cccnc3)C2)cc1 (stereo unspecified) the GFP response vs DMSO was 94.4% (inactive). In the case of COc1cc(C(=S)N2CCOCC2)cc(OC)c1OC(=O)c1ccc([N+](=O)[O-])cc1[N+](=O)[O-], the GFP response vs DMSO is reported as 91.2% (inactive). With O=C(Nc1cccc(Cl)c1Cl)c1ccccc1NC(=O)C1CC=CCC1C(=O)O (stereo unspecified) the GFP response vs DMSO was 67.7% (inactive). In the case of COc1ccc(C)cc1NC(=O)CN(C)S(=O)(=O)c1ccc2c(c1)n(C)c(=O)c(=O)n2C, the GFP response vs DMSO is reported as 94.1% (inactive). For Cc1cccc(NC(=S)N2CCCC(c3nc4ccccc4[nH]3)C2)c1 (stereo unspecified), the GFP response vs DMSO was 93.9% (inactive). For COc1cccc(C(=O)c2cc3ccc(O)cc3oc2=O)c1, the GFP response vs DMSO was 121% (inactive). With O=C(NC1CCCC1)C(=O)c1c[nH]c2ccccc12 the GFP response vs DMSO was 100% (inactive). With COC(=O)Cn1cc(/C=C/[N+](=O)[O-])c2ccccc21 the GFP response vs DMSO was 164% (active).
